Experimental data reported in PubChem BioAssay (NCI).
This is part of a sample that, as a whole, favours compounds with a hit. Of some 83,000 tested, about 20% had one in any assay.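 Interpretation: 100, growth as untreated; towards 0, rising growth inhibition; 0, no net growth; 0 to -100, cell death. Compounds scoring below 10 were considered active.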 Calls of active or inactive are those of the source.

Test system: OVCAR-4 ovarian
Assay: NCI-60 one-dose screen, 48 h (100 = growth as untreated, 0 = no growth, -100 = all killed)
Conditions: 10 µM unless noted

Which growth does the source give for COc1c(B(O)O)cccc1-c1nc2ccc3[nH]ncc3c2c2c1C1CCC2C1 (centres undefined) here?
The growth was 115% (inactive).

How did the growth turn out when O=C(Nc1ccc(Cl)cc1F)c1cc(F)ccc1O was run?
Its growth is 11.2% (inactive).

With O=c1oc2ccc(I)cc2c(=O)n1-c1ccc(I)cc1F as the compound, how does the growth read?
Its growth is 16.7% (inactive).

With NCCNc1nc2ccc(F)cc2c2c(=O)c3cc(F)ccc3sc12 as the compound, how does the growth read?
Its growth is 37.2% (inactive).

For O=C(Nc1ccc(Br)cc1F)c1cc(F)ccc1O, which growth is on record?
Its growth is 12.4% (inactive).

How did the growth turn out when Cc1ccc(Nc2nc(N)c3ccccc3n2)cc1Cl was run?
Its growth is 55.7% (inactive).

With O=C1c2cc(I)ccc2Oc2cc([N+](=O)[O-])ccc2N1c1ccc(Cl)cc1F as the compound, how does the growth read?
Its growth is 79.4% (inactive).

How did the growth turn out when CC1=C(C(=O)OCC2CCN(C(=O)OC(C)(C)C)CC2)[C@H](c2cccc(Br)c2)C2=C(CC(C)(C)CC2=O)N1 was run?
Its growth is 40% (inactive).

With O=C(c1ccccc1)N(C(=S)NCCc1ccc(Cl)cc1)c1ccc(Cl)cc1 as the compound, how does the growth read?
The growth was 88.8% (inactive).

C#CCn1cc(C=C2C(=O)NC(=O)NC2=O)c2cc(Cl)ccc21 was tested. Which growth did it give?
Its growth is 75.9% (inactive).

How did the growth turn out when O=c1oc2ccc(Br)cc2c(=O)n1-c1ccc(F)cc1F was run?
The growth was 15% (inactive).

For O=C(Nc1ccc(Br)cc1F)c1cc(I)ccc1O, which growth is on record?
The growth was 15.4% (inactive).

For O=c1oc2ccc(Cl)cc2c(=O)n1-c1cc(C(F)(F)F)cc(C(F)(F)F)c1, which growth is on record?
Its growth is 18.1% (inactive).

For O=c1oc2ccc(Br)cc2c(=O)n1-c1ccc(I)cc1F, which growth is on record?
Its growth is 15.2% (inactive).

With O=c1oc2ccc(-c3ccc(F)cc3F)cc2c(=O)n1-c1cccc(C(F)(F)F)c1 as the compound, how does the growth read?
The growth was 19.2% (inactive).

Which growth does the source give for O=c1oc2ccc(F)cc2c(=O)n1-c1ccc(Br)cc1F here?
The growth was 11.9% (inactive).

For O=c1oc2ccc(I)cc2c(=O)n1-c1ccc(Br)cc1F, which growth is on record?
The growth was 17.1% (inactive).

For Cc1nc(Nc2ccccn2)sc1C(=O)/C=C/c1ccc(Cl)cc1, which growth is on record?
The growth was 54% (inactive).

For Nc1cccc(Nc2cc(S(=O)(=O)O)c(N)c3c2C(=O)c2ccccc2C3=O)c1, which growth is on record?
The growth was 107% (inactive).

COc1ccc2sc(N(Cc3cccnc3)C(=O)c3ccc(C#N)cc3)nc2c1 was tested. Which growth did it give?
The growth was 105% (inactive).

How did the growth turn out when COc1cccc(C2=NN3C(C2)c2ccccc2OC3c2ccc(/C=C3\SC(=O)NC3=O)cc2)c1 (centres undefined) was run?
Its growth is 103% (inactive).

How did the growth turn out when O=C1c2cc(Br)ccc2Oc2cc([N+](=O)[O-])ccc2N1c1ccc(I)cc1F was run?
Its growth is 94.5% (inactive).

For O=c1oc2ccc(Cl)cc2c(=O)n1-c1ccc(Cl)cc1F, which growth is on record?
Its growth is 11% (inactive).

With COc1ccc(C2C3=C(COC3=O)N(CCO)c3cc4c(cc32)OCCO4)cc1 (centres undefined) as the compound, how does the growth read?
The growth was 98.8% (inactive).

How did the growth turn out when CC[C@]1(O)C[C@@H]2CN(CCc3c([nH]c4ccccc34)[C@@](C(=O)OC)(c3cc4c(cc3OC)N(C)[C@H]3[C@@](O)(C(=O)OC)[C@H](OC(=O)CCCBr)[C@]5(CC)C=CCN6CC[C@]43[C@@H]65)C2)C1 was run?
The growth was 35.3% (inactive).

With O=C1c2cc(Cl)ccc2Oc2cc([N+](=O)[O-])ccc2N1c1ccc(F)cc1F as the compound, how does the growth read?
Its growth is 79.4% (inactive).

For COc1ccccc1N1C(=N)S/C(=C\c2ccc(OCc3ccccc3F)cc2)C1=O, which growth is on record?
Its growth is 87% (inactive).

Which growth does the source give for CC[C@]1(O)C[C@@H]2CN(CCc3c([nH]c4ccccc34)[C@@](C(=O)OC)(c3cc4c(cc3OC)N(C)[C@H]3[C@@](O)(C(=O)OC)[C@H](OC(C)=O)[C@]5(CC)C=CCN6CC[C@]43[C@@H]65)C2)C1 here?
Its growth is 33.7% (inactive).

For O=c1c2cc(F)ccc2sc2c(NCCCNCCO)nc3ccc(Cl)cc3c12, which growth is on record?
Its growth is 61% (inactive).

With COc1cc2cc3c(=O)n4c(cc5cc(OC)ncc54)c(=O)n3c2cn1 as the compound, how does the growth read?
Its growth is 114% (inactive).

Nc1ccc(-c2nn3c(CCC(=O)c4nc5ncccc5[nH]4)nnc3s2)c(O)c1 was tested. Which growth did it give?
The growth was 98% (inactive).

With O=c1oc2ccc(Br)cc2c(=O)n1-c1ccc(Cl)cc1F as the compound, how does the growth read?
The growth was 15.1% (inactive).

For COc1ccc(/C=C2\NC(=O)NC2=O)cc1O, which growth is on record?
The growth was 98.8% (inactive).

With CN(C)c1ccc(/C=C/c2ccnc3c(O)cccc23)cc1 as the compound, how does the growth read?
Its growth is 31.9% (inactive).

How did the growth turn out when O=C(c1ccccc1)N(C(=S)NCCc1ccc(Cl)cc1)c1ccccc1 was run?
The growth was 96.9% (inactive).

O=c1oc2ccc(Cl)cc2c(=O)n1-c1ccc(F)cc1F was tested. Which growth did it give?
The growth was 18.5% (inactive).

Which growth does the source give for CC(C)C[C@H](C(=O)N[C@@H](C)C(N)=O)N1CC=CCN(O)S1(=O)=O here?
Its growth is 106% [5 µM] (inactive).

O=C(Nc1ccc(Cl)cc1F)c1cc(I)ccc1O was tested. Which growth did it give?
The growth was 23.1% (inactive).

For O=C(CCc1nnc2sc(Cc3ccccc3Cl)nn12)c1nc2ncccc2[nH]1, which growth is on record?
The growth was 92.5% (inactive).
